# Measured values published in the supplement of paper PMC13380429.
# Legend:
# [1] = tested on: Vero E6 infected with SARS-CoV-2; assay: inhibition of SARS-CoV-2 cytopathic effect; higher = more antiviral protection, active = above 15; conditions: 48 h
# [2] = tested on: Vero E6 infected with SARS-CoV-2; assay: morphology score (similarity to uninfected cells); higher = more like uninfected cells; conditions: 24 h
# [3] = tested on: Vero E6 infected with SARS-CoV-2; assay: SARS-CoV-2 infection rate relative to infected DMSO; higher = more infection, active = 60 or less; conditions: 24 h
smiles,measurement,setting,value
COc1cccc(-n2nc(C(=O)O)cc2-c2ccc(C3CCCCC3)c(Cl)c2)c1,inhibition of SARS-CoV-2 cytopathic effect,[1]; 1 nM,0.77% (inactive)
same,inhibition of SARS-CoV-2 cytopathic effect,[1]; 8.33 nM,1.66% (inactive)
same,inhibition of SARS-CoV-2 cytopathic effect,[1]; 100 nM,2.64% (inactive)
same,inhibition of SARS-CoV-2 cytopathic effect,[1]; 833.33 nM,1.95% (inactive)
same,inhibition of SARS-CoV-2 cytopathic effect,[1]; 10000 nM,6.19% (inactive)
CCOC(=O)[C@H](Cc1ccc([N+](=O)[O-])cc1)NC(=O)c1ccccc1,inhibition of SARS-CoV-2 cytopathic effect,[1]; 1 nM,0.55% (inactive)
same,inhibition of SARS-CoV-2 cytopathic effect,[1]; 8.33 nM,1.63% (inactive)
same,inhibition of SARS-CoV-2 cytopathic effect,[1]; 100 nM,2.6% (inactive)
same,inhibition of SARS-CoV-2 cytopathic effect,[1]; 833.33 nM,-1.21% (inactive)
same,inhibition of SARS-CoV-2 cytopathic effect,[1]; 10000 nM,0.3% (inactive)
Nc1sc2c(c1C(=O)c1ccc(Cl)cc1)CCCC2,inhibition of SARS-CoV-2 cytopathic effect,[1]; 1 nM,-0.5% (inactive)
same,inhibition of SARS-CoV-2 cytopathic effect,[1]; 8.33 nM,3.31% (inactive)
same,inhibition of SARS-CoV-2 cytopathic effect,[1]; 100 nM,0.38% (inactive)
CC(=O)O[C@@]12CO[C@@H]1C[C@H](O)[C@@]1(C)C(=O)[C@H](O)C3=C(C)[C@@H](O)C[C@@](O)([C@@H](OC(=O)c4ccccc4)[C@H]21)C3(C)C [10-deacetylbaccatin] (10 µM),morphology score,[2],0.18
same,SARS-CoV-2 infection rate,[3],109% (inactive)
CCOc1c2c(c(OCC)c3ccccc13)C(=O)N(c1ccc(CC(=O)NS(=O)(=O)c3ccccc3)cc1)C2 (10 µM),morphology score,[2],0.117
same,SARS-CoV-2 infection rate,[3],104% (inactive)
CC(C)NCCCn1c(Sc2cc3c(cc2I)OCO3)nc2c(N)ncnc21 (0.833333 µM),morphology score,[2],0.255
same,SARS-CoV-2 infection rate,[3],96.5% (inactive)
COc1cc2c(Nc3ccc(NC(=O)c4ccccc4)cc3)ncnc2cc1OCCCN1CCOCC1,inhibition of SARS-CoV-2 cytopathic effect,[1]; 1 nM,-0.39% (inactive)
same,inhibition of SARS-CoV-2 cytopathic effect,[1]; 8.33 nM,0.92% (inactive)
same,inhibition of SARS-CoV-2 cytopathic effect,[1]; 100 nM,-0.95% (inactive)
same,inhibition of SARS-CoV-2 cytopathic effect,[1]; 833.33 nM,0.98% (inactive)
same,inhibition of SARS-CoV-2 cytopathic effect,[1]; 10000 nM,0.98% (inactive)
O=S(=O)(O)c1ccc(-c2c3nc(c(-c4ccc(S(=O)(=O)O)cc4)c4ccc([nH]4)c(-c4ccc(S(=O)(=O)O)cc4)c4nc(c(-c5ccc(S(=O)(=O)O)cc5)c5ccc2[nH]5)C=C4)C=C3)cc1 (10 µM),morphology score,[2],-0.0273
same,SARS-CoV-2 infection rate,[3],102% (inactive)
